DT40 TDP1 no CPT: qHTS for Inhibitors of human tyrosyl-DNA phosphodiesterase 1 (TDP1): qHTS in cells in absence of CPT. DT40 Tdp1-/- hTDP1 cells, no CPT, ATP luminescence, 48 h. 420,000 tested, 15% active. Potency, µM (top dose mostly 46.2 µM), without a hit: at the highest dose activity change, negative = growth inhibition, actives largely listed as inhibitors; further: nearly all actives have a fitted effect of over 55% in size
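Seeded 400 DT40-hTDP1 cells/well (vehicle DMSO, no 20 nM CPT); pinned compounds; ≥48 hr at 37 °C; CellTiter-Glo luminescence as viability measure.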
TDP1 cell CPT: qHTS for Inhibitors of human tyrosyl-DNA phosphodiesterase 1 (TDP1): qHTS in cells in presence of CPT | 420,000 tested, 12% active | chicken DT40 Tdp1-/-;hTDP1 cells + 20 nM CPT, ATP luminescence, 48 h | Potency, µM (top dose mostly 46.2 µM), for inactives: top-dose activity change, negative = growth inhibition, usual class: inhibitors; further: nearly all actives have a fitted effect of over 55% in size
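Cell growth measured by CellTiter-Glo luminescence after a minimum 48 h, 37 C compound exposure with 20 nM CPT in Tdp1-knockout DT40 cells stably expressing hTDP1, seeded 400/well; qHTS titration format.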
KB-3-1 tox: qHTS assay for MDR1-selective chemotherapeutics: Primary screen using the parental adenocarcinoma cell KB-3-1; AID 1347075, 2019; Potency, µM (series often up to 46.1 µM), most hits filed as cytotoxic; KB-3-1 viability, CellTiter-Glo ATP luminescence, 72 h; 400,000 tested, 1.4% active; further: nearly all actives have a fitted effect of over 60% in size
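KB-3-1 cells, DMEM (no phenol red) + 10% FBS; compound by pin transfer, 72 h, 37 °C. Readout: CellTiter-Glo luminescence after 10 min. Data normalized, curve-fitted.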
KB-V1 MDR tox: qHTS assay for MDR1-selective chemotherapeutics: Primary screen using the drug-selected MDR subline cells KB-V1 | KB-V1 MDR cells viability, CellTiter-Glo, 72 h | Potency, µM (highest dose often 46.1 µM), most hits filed as cytotoxic | 400,000 tested, 3.4% active | AID 1347076, 2019; further: nearly all actives have a fitted effect of over 60% in size
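KB-V1 MDR subline cells in DMEM (phenol-red free, 10% FBS) exposed to compounds in qHTS concentration series for 72 h at 37 degrees C. Viability read by CellTiter-Glo luminescence; concentration-effect curves fitted after normalization and correction.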
HT1080NT lethal: qHTS for induction of synthetic lethality in tumor cells producing 2HG: qHTS for the HT-1080-NT fibrosarcoma cell line. 360,000 tested, 1.6% active. AID 686970, 2013. Potency, µM (top dose mostly 46.1 µM), inactives show at the highest dose activity, negative = less viability, most hits filed as cytotoxic. HT-1080-NT fibrosarcoma viability, CellTiter-Glo ATP luminescence, 48 h;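 further: NT is the 2HG producing partner of a matched IDH1 knockdown line; 0% = DMSO-treated cells and -100% = media-only wells without cells; nearly all actives have a fitted effect of over 55% in size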
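Read-out is CellTiter-Glo luminescence after 10 minutes at room temperature, following 48 hours' compound treatment of HT-1080-NT cells (750 cells/well, RPMI, 5% FBS, 37 degrees C).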
HT1080 IDH1KD tx: qHTS for induction of synthetic lethality in tumor cells producing 2HG: qHTS for the HT-1080-IDH1KD cell line | HT-1080 IDH1 knockdown viability, ATP luminescence, 48 h | Potency, µM (highest dose often 46.1 µM), for inactives: top-dose activity, negative = toxicity, most hits filed as cytotoxic | 360,000 tested, 2% active;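 further: 0% = DMSO wells and -100% = cell-free medium wells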
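% activity derives from luminescence (CellTiter-Glo), normalised to DMSO and no-cell wells. HT-1080-IDH1KD cells, 750/well, had 48 h compound exposure at 37 °C.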
Starred values were filed as active, the others as inactive. Hits are enriched below; roughly 19% of the tested compounds scored in any of these assays. The call rests on the fitted dose curve; in most records, active means well fitted curve in the direction sought with a large enough effect; inconclusive means small, poorly fitted or top-dose-only effect, or another doubt; inactive means no such curve, though single readings can be large; an effect the other way counts as inactive or inconclusive. Unless noted, on the % scale 0 is the no-effect control and ±100 the full control effect; potency means the concentration at half of the fitted maximal effect.

Screening CC(=O)Oc1ccc(N(C(C)=O)S(=O)(=O)c2ccccc2)c2ccccc12 returned DT40 TDP1 no CPT inconclusive, TDP1 cell CPT 20.6µM*, KB-3-1 tox inactive, KB-V1 MDR tox inactive, HT1080NT lethal inconclusive and HT1080 IDH1KD tx -9.9%.
COc1ccc(S(=O)(=O)N(C)c2ccc(C(=O)N3CCN(c4ccccc4)CC3)cc2)cc1OC was read as DT40 TDP1 no CPT 16.4µM*, TDP1 cell CPT 14.6µM*, KB-3-1 tox inactive, KB-V1 MDR tox inconclusive, HT1080NT lethal -6.3% and HT1080 IDH1KD tx -20.8%.
Screening Cc1ccc(C(O)c2ncc(-c3cccc4ccccc34)[nH]2)c(C)c1 (centres undefined) returned DT40 TDP1 no CPT inconclusive, TDP1 cell CPT inconclusive, KB-3-1 tox inactive, KB-V1 MDR tox inactive, HT1080NT lethal inconclusive and HT1080 IDH1KD tx inconclusive.
`O=C(Nc1ccc(Br)c(C(F)(F)F)c1)c1ccccc1` gave DT40 TDP1 no CPT 23.1µM*, TDP1 cell CPT 20.6µM*, KB-3-1 tox inactive, KB-V1 MDR tox 16.4µM*, HT1080NT lethal -0.3% and HT1080 IDH1KD tx 0.4%.
Screening CCCN(Cc1cccs1)C(=O)Nc1cc(C)cc(C)c1 returned DT40 TDP1 no CPT inconclusive, TDP1 cell CPT 25.9µM*, KB-3-1 tox inactive and KB-V1 MDR tox inactive.
CCC(=O)N1CCc2cc(Br)cc(S(=O)(=O)Nc3ccccc3C(=O)OC)c21 was read as DT40 TDP1 no CPT inconclusive, TDP1 cell CPT 5.5%, KB-3-1 tox inactive and KB-V1 MDR tox inactive.
`CCCCOc1ccc(C2(C)NC(=O)NC2=O)cc1` (centres undefined) gave DT40 TDP1 no CPT 18.4µM*, TDP1 cell CPT inconclusive, KB-3-1 tox inactive, KB-V1 MDR tox inactive, HT1080NT lethal -2.3% and HT1080 IDH1KD tx -14.9%.
Cc1cccc(NC(=O)CSc2nc3ccc(NC(=O)COc4ccccc4C)cc3s2)c1 was read as DT40 TDP1 no CPT 16.4µM*, TDP1 cell CPT 14.6µM*, KB-3-1 tox inconclusive and KB-V1 MDR tox inactive.
Screening COc1cc(CN2CCCC(C(=O)c3ccccc3SC)C2)cc(OC)c1 (centres undefined) returned DT40 TDP1 no CPT inconclusive, TDP1 cell CPT 14.6µM*, KB-3-1 tox inactive, KB-V1 MDR tox inconclusive, HT1080NT lethal inconclusive and HT1080 IDH1KD tx inconclusive.
Screening COCCCNC(=O)CCCCn1c(=O)c2ccccc2n(CC(=O)Nc2ccc(C)cc2C)c1=O returned DT40 TDP1 no CPT 0.2%, TDP1 cell CPT -3.2%, KB-3-1 tox inactive and KB-V1 MDR tox inactive.
For CCCCOC(=O)c1ccc(NC(=O)CC2NCCNC2=O)cc1 (centres undefined) the results were DT40 TDP1 no CPT -4.1%, TDP1 cell CPT -3.5%, KB-3-1 tox inactive and KB-V1 MDR tox inconclusive.
CC1=CC(C)(C)N(S(=O)(=O)c2ccc(C)cc2)c2cc(C)ccc21 was read as DT40 TDP1 no CPT 5.17µM*, TDP1 cell CPT 5.8µM*, KB-3-1 tox 3.66µM*, KB-V1 MDR tox 6.51µM*, HT1080NT lethal 1µM* and HT1080 IDH1KD tx 1.26µM*.
